Consider 40 compounds from PubChem BioAssay (EPA / NIEHS).

The source made the active and inactive calls. How the source made its calls: active means hit-call score of the fitted dose curve at least 0.9, where 1 is the maximum; inactive means score below 0.9.

A short description of this test: ATG_M_32_CIS: Attagene CIS-FACTORIAL HepG2 Assay for M32 Transcription Factor (Internal Marker) (AID 2282949).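 Further: background control marker of the multiplexed CIS panel rather than a real target.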 The conditions noted are these: HepG2 Attagene cis-factorial M32 reporter, mRNA; actives raise or lower the signal. As for the experimental part: ATG_CIS is a cell-based, multiplexed-readout assay that uses HepG2, a human liver cell line, with measurements taken at 24 hours after chemical dosing in a 24-well plate.ATG_M_32_CIS is one of 52 assay component(s) measured or calculated from the ATG_CIS assay. It is designed to make measurements of mRNA induction, a form of inducible reporter, as detected with fluorescence intensity signals by Reverse transcription polymerase chain reaction (RT-PCR) and Capillary electrophoresis technology.Data from the assay component ATG_M_32_CIS was analyzed into 1 assay endpoint. This assay endpoint, ATG_M_32_CIS, was analyzed with bidirectional fitting relative to DMSO as the negative control and baseline of activity. Using a type of inducible reporter, measures of mRNA for gain or loss-of-signal activity can be used to understand the background control at the transcription factor-level as they relate to the gene . Furthermore, this assay endpoint can be referred to as a secondary readout, because this assay has produced multiple assay endpoints where this one serves a background control function. To generalize the intended target to other relatable targets, this assay endpoint is annotated to the background measurement intended target family, where the subfamily is internal marker.
Human liver HepG2 cells are transiently transfected with multiple reporter transcription units (MRTUs) in 6-well plates using FuGene 6 reagent (Roche; 3 ml FuGene/1 mg DNA). The MRTU constructs are regulated by a cis-regulating element (promoter). […] A major difference between the CIS and TRANS system is that in CIS activities of endogenous TFs are measured, whereas the TRANS assay evaluates changes in activities of exogenous, chimeric NR-Gal4 proteins. […] At the end of 24 hour incubation, total RNA was isolated using TriZol reagent (Invitrogen). The isolated RNA is then reverse-transcribed using oligo(dT) primer and Mo-MLV reverse transcriptase (Invitrogen) with DNAse I (Ambion) treatment for 30 min. The one-tenth of the produced cDNA was amplified by PCR using Taq DNA polymerase (Invitrogen) and two reporter sequence-specific primers. The PCR products were fluorescently labeled by primer extension with 6-arboxyfluorescein (6-FAM) 5'-labeled reporter sequence-specific primer (2 min at 95 C, 20 s at 68 C and 10 min at 72 C) and these products were digested with 5U of HpaI (New England Biolabs) for 2h at 37 C. The fragments were purified using Qiaquick PCR columns (Qiagen), analyzed on an ABI 3130xL genetic analyzer (Applied Biosystems) with peak positions identified by using a set of X-rhodamine (ROX)-labeled MapMarker1000 molecular weight standards (BioVentures). The raw capillary electrophoresis data was processed using Attagraph software (Attagene).
Take `NCCOCCO`: the result was inactive. The same measure, in the same setting: the same measure for `CCCC(=O)OCCC(C)CCC=C(C)C` (stereo not given): “inactive”; for `O=[N+]([O-])c1cc(C(F)(F)F)ccc1Cl`: “inactive”. Turning to `CCn1c2ccccc2c2cc(N)ccc21`, the call was inactive. In the case of `O=P(c1ccccc1)(c1ccccc1)c1ccccc1`, the compound was classed as inactive.

On to `CCCCCNCCCCC`, for which the result was inactive. Regarding `CC(C)(C)c1n[nH]c(=S)n(N)c1=O`, the result was inactive. As to `Cc1ccc(C=O)cc1`, the result was inactive.

As for `CCCCCCCCCCCCCC(=O)O`, the result was inactive. The same measure, in the same setting: the same measure for `C/C=C(\C)C(=O)OCc1ccccc1`: “inactive”; for `Nc1cc(Cl)c(O)c(Cl)c1`: “inactive”; for `NCCNCCN`: “inactive”. For `Cc1ccc(Nc2ccc(O)c3c2C(=O)c2ccccc2C3=O)cc1`, the call was inactive. In the case of `O=C[C@H](O)[C@H](O)[C@H](O)CO`, the call was inactive. For the compound `CC1=CCC(O)(C(C)C)CC1` (stereo not given), the result was inactive. Still for that read-out and setting: the same measure for `Cc1ccc2ccccc2n1`: “inactive”. On the same count and under the same terms, the same measure for `O=S(=O)(O)c1cccc2c(S(=O)(=O)O)cccc12`: “inactive”; for `CC1(CO)CN(c2ccccc2)NC1=O` (stereo not given): “inactive”.

On to `COc1ccc(O)cc1`, for which the compound was classed as inactive. For the compound `O=C1CCc2ccccc2O1`, the result was inactive. On the same count and under the same terms, the entry for `CCCC/C=C\CCCCCCCCCC=O` is “inactive”; for `CC(C)(C)NC(N)=O` it is “inactive”; for `CCCCN` it is “inactive”. The same measure, in the same setting: the same measure for `CCCCC/C=C/C=C/C=O`: “inactive”; for `CC(=O)C(=O)O`: “inactive”; for `C=C(C)C(=O)OCc1ccccc1`: “inactive”. As to `CCCCCCCCCCCCN`, the compound was called inactive. On the same count and under the same terms, the same measure for `C=CCOc1nc(OCC=C)nc(OCC=C)n1`: “inactive”; for `CC(C)(N)CO`: “inactive”; for `CC1(C)[C@H](C(=O)OCc2cccc(Oc3ccccc3)c2)[C@@H]1C=C(Cl)Cl`: “inactive”. Same read-out and setting: the entry for `CC(=O)C=CC1=C(C)CCCC1(C)C` is “inactive”. As for `COC(=O)Cc1cccc2ccccc12`, the call was inactive. On the same count and under the same terms, the same measure for `CCCCNC(=O)NS(=O)(=O)c1ccc(C)cc1`: “inactive”. As for `c1ccc2[nH]ccc2c1`, the compound was called inactive. On the same count and under the same terms, the entry for `Cc1ccc(C(C)C)cc1O` is “inactive”. `Clc1ccc2c(c1)C(N1CCNCC1)=Nc1ccccc1O2`: the half-maximal activity concentration (AC50) (as a rule, the concentration giving half of the maximal activity seen) is 52.4 µM (active).

Consider `CCCCCCCCCCCCCOS(=O)(=O)O`, for which the call was inactive. The same measure, in the same setting: the entry for `O=Cc1ccc(Cl)c([N+](=O)[O-])c1` is “inactive”; for `C=C(C)[C@@H]1CC[C@@H](C)C[C@@H]1O` it is “inactive”; for `O=C(O)CCCCC1CCSS1` (stereo not given) it is “inactive”.
